Hits are enriched below; roughly 0.96% of the tested compounds scored in any of these assays.
TRPV1 PAM = human TRPV1 potentiation; actives 0.02% (n = 320,000); Q8NER1; potentiation, % at 8.33 µM; TRPV1-expressing cells, Fluo-8 calcium influx, capsaicin EC20 potentiation; in the data active = potentiation above about 80%; inconclusive = between about 30% and that limit; also: 0% is about no effect
Target sequence (Q8NER1 whole entry, looked up): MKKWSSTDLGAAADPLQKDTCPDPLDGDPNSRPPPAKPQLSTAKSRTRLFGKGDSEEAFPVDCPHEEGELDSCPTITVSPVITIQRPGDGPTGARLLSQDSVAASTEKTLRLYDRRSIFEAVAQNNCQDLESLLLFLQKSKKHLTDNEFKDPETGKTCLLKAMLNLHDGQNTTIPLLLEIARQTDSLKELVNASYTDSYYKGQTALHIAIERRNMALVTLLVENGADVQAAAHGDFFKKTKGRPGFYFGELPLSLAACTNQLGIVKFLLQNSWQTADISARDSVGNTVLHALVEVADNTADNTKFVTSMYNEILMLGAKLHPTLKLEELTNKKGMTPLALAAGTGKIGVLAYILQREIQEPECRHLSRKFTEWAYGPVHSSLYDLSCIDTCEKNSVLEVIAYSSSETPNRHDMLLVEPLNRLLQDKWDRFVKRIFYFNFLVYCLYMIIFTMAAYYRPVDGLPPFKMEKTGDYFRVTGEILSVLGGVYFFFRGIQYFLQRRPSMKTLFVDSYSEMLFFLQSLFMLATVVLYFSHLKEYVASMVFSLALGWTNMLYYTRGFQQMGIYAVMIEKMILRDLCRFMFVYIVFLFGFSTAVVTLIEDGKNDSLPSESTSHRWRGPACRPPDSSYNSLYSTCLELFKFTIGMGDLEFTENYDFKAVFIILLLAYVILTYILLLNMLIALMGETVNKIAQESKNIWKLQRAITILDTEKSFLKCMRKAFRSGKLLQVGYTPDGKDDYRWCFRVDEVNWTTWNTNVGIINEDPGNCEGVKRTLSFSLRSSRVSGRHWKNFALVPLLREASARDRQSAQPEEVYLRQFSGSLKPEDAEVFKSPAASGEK
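Cells expressing TRPV1 were dye-loaded with Fluo-8 and read kinetically: 10 s baseline, 3 min after compound (agonist portion), then 2 min after EC20 capsaicin (allosteric enhancer portion). Calcium-bound dye fluorescence at 480/520 nm.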
TRHR agonist = TRH receptor (human) agonism; P34981; TRHR cells, calcium flux fluo-8, FDSS agonist mode; activation, % at 2 µM; actives 0.18% (n = 360,000); AID 493084; in the data active = activation above about 30%; also: 0% is about no effect
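Fluo-8-loaded TRHR cells; 10 s baseline, compound added, kinetic Ca2+ fluorescence read 1/s, agonist mode.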
TRHR enhancer = allosteric enhancers of human TRH receptor | P34981 | TRHR cells, fluo-8 calcium fluorescence, EC20 TRH enhancement | enhancement, % at 2 µM | actives 0.66% (n = 360,000) | AID 493056; in the data active = enhancement above about 30%; also: 0% is about no effect
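TRHR-expressing cells loaded with fluo-8 calcium dye were read kinetically (ex 480/em 530) during compound addition, then stimulated with an EC20 of TRH (10 nM final). Enhancement of the Gq-mediated intracellular calcium response was scored.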
TRPML1 agonist = human mucolipin-1 channel agonism; AID 624414; Q9GZU1; activation, % (test concentration not listed); TRPML1-expressing cells, Ca2+ dye fluorescence, FDSS; actives 0.12% (n = 410,000); in the data active = activation above about 50%; inconclusive = mostly about 30% to 49%; also: 0% is about no effect
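In this qHTS format, compounds were pin-transferred onto Ca8-dye-loaded TRPML1-DL cells induced with Tet overnight, and intracellular Ca2+ fluorescence was recorded kinetically for 110 s after a 10 s baseline. A subsequent 4uM final 54-4 (EC80) addition followed by a second 110 s read served as the antagonist phase.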
TRPML1 inh = inhibitors of human TRPML1 channel; activity change, negative = inhibition, % (no concentration beside the values); TRPML1-inducible cells, Ca2+ dye fluorescence, FDSS; stronger effect = lower value; inhibition of EC80 agonist-evoked calcium signal; AID 624415; actives 0.02% (n = 390,000); Q9GZU1; in the data active = activity change below about -50%; inconclusive = between about -30% and that limit;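 also: stimulus is agonist 54-4 at its EC80 concentration; % is scaled to controls: 0 for no effect and ±100 for the full control effect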
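TRPML1-DL cells, Tet-induced overnight (~16 h, 37 °C) at 1,500 cells/well, were loaded with Ca8 no-wash dye plus quencher for 45-90 min at room temperature. Compounds were pinned during FDSS kinetic reading; agonist 54-4 at EC80 (4 uM final) then added.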
TRPV1 agonist = activates the human vanilloid receptor TRPV1 | actives 0.19% (n = 320,000) | TRPV1-expressing cells, Fluo-8 calcium influx, agonist mode | activation, % at 8.33 µM; in the data active = activation above about 80%; inconclusive = between about 30% and that limit; also: 0% is about no effect
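TRPV1-expressing cells were cultured overnight at 35.5C and loaded with Fluo-8 calcium dye for 40 to 90 min at room temperature. After a 10 s baseline, compound was added and calcium influx was read kinetically for 3 min (ex 480/em 520 nm).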
An asterisk follows results filed as active; ? = inconclusive; . = no result shown; ! = not active in a repeat.

SMILES	TRPV1 PAM	TRHR agonist	TRHR enhancer	TRPML1 agonist	TRPML1 inh	TRPV1 agonist
COC(=O)c1cc(S(=O)(=O)N2CCN(c3ccccc3)CC2)c[nH]1	-16	1	-2	0	29	15
CCOC(=O)[C@H]1[C@H]2COc3ccc(Cl)cc3[C@@H]2N2C(=O)c3cc(Br)ccc3NC(=O)[C@@]12C	?	0	0	0	-23	?
CCN(CC)c1ccc(/C=C2/C(=O)c3ccc(C(=O)O)cc3C2=O)cc1	5	188*	41*	65*	-19	?
CC(C)Sc1nc2c(c(=O)[nH]1)C(c1cccs1)C1=C(CC(C)(C)CC1=O)N2 (stereo not given)	-10	0	33*	2	30	5
COc1cc(Nc2nc3ccccc3nc2NS(=O)(=O)c2ccc([N+](=O)[O-])cc2)cc(OC)c1OC	1	0	5	119*	?	14
C/C(=N\Nc1cc(-c2ccccc2)nc(-c2ccccc2)n1)c1ccc(O)c(C)c1	-52	0	1	1	1	-5
COc1ccc(Cl)cc1NC(=O)NC1CCCCC1	3	-1	32*	2	-7	11
COc1cc(/C=C/C(=O)NC(=O)c2ccccc2O)ccc1O	1	-3	3	1	-14	2
CCOc1ccc(C(=O)Nc2cc(S(=O)(=O)Nc3ccccc3Cl)ccc2N2CCOCC2)cc1	12	-1	40*	0	-15	-1
CN(C)S(=O)(=O)c1ccc(NC(=O)c2ccc3ncsc3c2)cc1	-21	0	3	-1	14	80*
COc1cc(N(C)C)c(OC)cc1C=C1C=CC=C1	.	.	.	-1	.	.
CCc1ccc(-c2nc3c(=O)n(C)c(=O)nc-3n(CC)n2)cc1	.	.	.	0	.	.
C[n+]1cccc(Br)c1	.	.	.	-1	.	.
Cc1nnsc1C(=O)N/N=C/c1ccc2ccccc2c1O	-16	65*	15	?	-12	?
CCCN1CNc2c(c(=O)[nH]c(=S)n2CCc2ccsc2)C1	.	.	.	-1	.	.
Cc1c(CCOC(=O)CC23CC4CC(CC(C4)C2)C3)sc[n+]1Cc1ccccc1	23	0	2	1	39	2
COc1ccc(Cl)c(Cn2cnc3c(cnn3C(C)(C)C)c2=O)c1	.	.	.	2	-17	.
Nc1c(C(=O)c2ccccc2)sc2nsc(SCCN3CCOCC3)c12	-5	89*	11	?	-4	106*
CC(=O)c1cc(NC(=O)c2ccc(Cl)cc2)c(=O)oc1/C=C/N(C)C	-16	39*	-3	?	-8	?
Nc1cccc2c1C(=O)N(C(=O)/C=C/c1cccc(F)c1)C2=O	-8	0	31*	0	1	30
O=C(O)c1ccccc1-c1c2cc(I)c(=O)c(I)c-2oc2c(I)c(O)c(I)cc12	.	.	.	177*	-90*	.
CCC(C)(C)NC(=O)C(c1cccs1)N(CC1CCCO1)C(=O)Cn1nnc2ccccc21 (stereo not given)	12	-1	38*	1	11	-2
O=C(COC(=O)C12CC3CC(CC(C3)C1)C2)NCC1CCCO1 (stereo not given)	.	.	.	0	.	.
O=C(c1cnn2c(C(F)F)cc(-c3ccccc3)nc12)N1CCc2ccccc2C1	0	0	-10	58*	-3	-4
CC(=O)c1ccc(S(=O)(=O)N2CCN(c3nc(-c4ccccc4)nc4ccccc34)CC2)cc1	.	.	.	0	.	.
SMILES	TRPV1 PAM	TRHR agonist	TRHR enhancer	TRPML1 agonist	TRPML1 inh	TRPV1 agonist
O=C(C[n+]1cccc(I)c1)c1ccc(F)cc1	.	.	.	0	.	.
CC(C)C[C@H](NC(=O)N1CC(=O)Nc2ccccc21)C(=O)N[C@H](C(=O)O)c1ccccc1	13	0	33*	.	.	-1
O=S(=O)(c1ccc2c(c1)OCCO2)N1CCN(S(=O)(=O)c2cccc[n+]2[O-])CC1	.	-1	-3	.	.	.
Cc1ccc2c(/C=C/c3ccc(N(C)C)cc3)c(C)cnc2c1	.	.	.	0	.	.
COC(=O)c1cn(NC(=O)c2ccc3c(c2)OCO3)c(=O)c2ccccc12	-8	0	-6	2	-4	80*
CS(=O)(=O)N1CCc2cc(C(=O)Nc3ccc(Br)cc3)ccc21	-7	0	0	1	?	88*
C#CCOCCOCCOCCNc1nc(N2CCN(C(=O)[C@H]([C@@H](C)CC)n3cc([C@@H](N)CO)nn3)CC2)nc(N2CCN(C(=O)[C@H](CCCCN)n3cc([C@@H](N)C(C)CC)nn3)CC2)n1 (stereo not given in full)	13	1	1	0	29	0
Cc1cc2c(s1)c1cnn(Cc3ccc(-c4ccccc4)cc3)c(=O)c1n2C	.	0	1	.	.	.
Cc1ccc(CSCC(=O)NCc2ccc(F)cc2)cc1	-2	0	0	-1	-14	82*
O=C(NCCSc1ccccc1)c1ccccc1F	.	.	.	5	17	.
CCN(Cc1ccccc1)C(c1ccncc1)c1nnnn1C(C)(C)C (stereo not given)	-6	0	0	1	-7	3
COc1cc(C(=O)Nc2cccc(-c3nncn3C)c2)cc(OC)c1OC	7	0	34*	0	5	-1
O=C1[C@H]2[C@@H](C(=O)N1c1cccc3ccccc13)C1(C(=O)c3ccccc3C1=O)N1CCC[C@@H]21	11	-1	34*	1	15	-7
O=C(NNC(=S)NC(=O)c1ccccc1[N+](=O)[O-])c1ccccc1O	-10	2	1	0	11	-1
O=C(CCSCc1ccccc1F)NCc1ccc(F)cc1	6	-1	-1	2	25	82*
Cc1nn(-c2ccc(N3CCOCC3)nn2)c(C)c1CCC(=O)NCc1ccc(F)cc1	-14	0	34*!	0	14	2
COc1nc(N2CCOCC2)nc(C)c1[N+](=O)[O-]	-5	0	3	0	-18	-1
CCCn1c(-c2cccc(F)c2)nc2c1c(=O)[nH]c(=O)n2Cc1ccccc1	-3	0	-4	1	-13	1
O=C(NCc1ccccc1)[C@@H]1C[C@H]1[C@@H](NP(=O)(c1ccccc1)c1ccccc1)c1ccccc1	-2	-1	-1	-1	-25	91*
Clc1ccc(OCCN2CCOCC2)cc1	-2	0	36*	0	-3	-2
Cc1ccc(C)c(N2CCN(C(=O)C3CCN(C(=O)c4cc5sccc5n4C)CC3)CC2)c1	.	0	1	1	5	.
Nc1ccc(C=O)cc1	.	.	.	0	.	.
CN(C)c1nc(C#N)nc(N(C)C)n1	-1	0	33*	0	4	-1
Cc1ccc(C2CCN(C(=O)c3cnn(-c4cccc(Cl)c4)c3C3CCN(C(=O)OC(C)(C)C)CC3)C2)cc1 (stereo not given)	.	3	-3	59*	-1	.
